According to PubChem BioAssay (NCI):
This is part of a sample that, as a whole, favours compounds with a hit. Of some 79,000 tested, about 15% had one in any assay. Active and inactive are the calls of the source. Cut-off read from the data, not from the text of the source: active = growth inhibition above about 70%; inactive = the rest.

Columns and labels:
[1] = NCI Yeast Anticancer Drug Screen. Data for the wt1 strain (AID 149);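 note: 0% = growth of vehicle-treated wt1 cultures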; conditions: S. cerevisiae wt1 strain (SPY 50644) growth inhibition, stronger effect = higher value
Summary of the method: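 Using yeast strain wt1, compound-induced growth inhibition was determined against vehicle-treated cultures.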

[2] = NCI Yeast Anticancer Drug Screen. Data for the rad50EPP+ strain (AID 151);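 note: 0% = growth of vehicle-treated control cultures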; conditions: S. cerevisiae rad50 mutant strain, stronger effect = higher value
Summary of the method: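 Genetically defined yeast (rad50EPP+, DNA damage repair alteration) is grown with compound, and inhibition of growth is expressed relative to vehicle-treated controls.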

[3] = NCI Yeast Anticancer Drug Screen. Data for the mgt1 strain (AID 153); conditions: S. cerevisiae mgt1 mutant growth inhibition, stronger effect = higher value
Summary of the method: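 In the mgt1 strain, test compounds were added and growth inhibition was determined relative to vehicle-treated controls.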

[4] = NCI Yeast Anticancer Drug Screen. Data for the rad50 strain (AID 155);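 note: 0% = growth of vehicle-only cultures of the same strain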; conditions: S. cerevisiae rad50 strain growth inhibition, stronger effect = higher value
Summary of the method: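 Relative growth inhibition (compound vs vehicle) was measured in yeast with a defined repair-gene alteration.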

[5] = NCI Yeast Anticancer Drug Screen. Data for the mec2-1 strain (AID 157); conditions: S. cerevisiae mec2-1 strain, stronger effect = higher value
Summary of the method: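 Each compound was tested on mec2-1 yeast, a strain altered in DNA damage repair or cell cycle control. Growth inhibition is reported relative to vehicle.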

[6] = NCI Yeast Anticancer Drug Screen. Data for the rad14 strain (AID 159);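 note: 0% = growth of vehicle-treated control cultures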; conditions: S. cerevisiae rad14 strain growth inhibition, stronger effect = higher value
Summary of the method: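 Screen for anticancer potential: a yeast strain altered in DNA damage repair is grown with compound, and reduced growth is quantified against vehicle controls.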

[7] = NCI Yeast Anticancer Drug Screen. Data for the sgs1 mgt1 strain (AID 161);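 note: 0% = growth of cultures given vehicle only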; conditions: S. cerevisiae sgs1 mgt1 strain, stronger effect = higher value
Summary of the method: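 Test agents were incubated with a DNA-repair-mutant yeast strain. Growth was then read and compared against vehicle-treated controls.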

[8] = NCI Yeast Anticancer Drug Screen. Data for the CLN2oe strain (AID 163);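 note: 0% = growth of vehicle-only control cultures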; conditions: S. cerevisiae CLN2oe strain, stronger effect = higher value
Summary of the method: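 First, the altered yeast strain was treated with each compound; second, its growth was measured; finally, inhibition was derived by comparison with vehicle controls.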

[9] = NCI Yeast Anticancer Drug Screen. Data for the cln2 rad14 strain (AID 165);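 note: 0% = growth equal to vehicle treated cultures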; conditions: S. cerevisiae cln2 rad14 strain, stronger effect = higher value
Summary of the method: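 Test compounds were added to cln2 rad14 yeast cultures; inhibition of growth was then determined by comparison with vehicle treatment.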

[10] = NCI Yeast Anticancer Drug Screen. Data for the bub3 strain (AID 167); conditions: S. cerevisiae bub3 mutant strain, stronger effect = higher value
Summary of the method: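 Screening used yeast with an engineered genetic alteration affecting cell cycle control. Compound-exposed cultures were compared with vehicle cultures, and reduced growth was taken as inhibition.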

[11] = NCI Yeast Anticancer Drug Screen. Data for the wt2 strain (AID 169);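 note: 0% = growth of vehicle-treated yeast cultures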; conditions: S. cerevisiae wt2 strain growth inhibition, stronger effect = higher value
Summary of the method: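 The panel's yeast strains carry defined changes in DNA repair or cell cycle genes. Each strain is grown with compound, and growth loss is scored relative to vehicle.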

[12] = NCI Yeast Anticancer Drug Screen. Data for the mlh1 strain (AID 171);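 note: 0% = growth of vehicle-treated control cultures of the same strain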; conditions: S. cerevisiae mlh1 strain growth inhibition, stronger effect = higher value
Summary of the method: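 Inhibition values reflect reduced yeast growth in the presence of compound, referenced to vehicle controls, using a strain chosen for its alteration in DNA repair or cell cycle control.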

[13] = NCI Yeast Anticancer Drug Screen. Data for the sgs1 strain (AID 173);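 note: 0% = growth of vehicle-only control cultures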; conditions: S. cerevisiae sgs1 mutant, stronger effect = higher value
Summary of the method: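 Vehicle-treated cultures served as reference for growth inhibition of a yeast strain altered in DNA damage repair or cell cycle control after compound exposure.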

[14] = NCI Yeast Anticancer Drug Screen. Data for the mlh1 rad18 strain (AID 175); conditions: S. cerevisiae mlh1 rad18 strain growth inhibition, stronger effect = higher value
Summary of the method: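 Inhibition values reflect reduced growth of mutant yeast versus vehicle-treated controls following compound exposure; the mutations affect DNA damage repair.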

[15] = NCI Yeast Anticancer Drug Screen. Data for the rad18 strain (AID 177); conditions: S. cerevisiae rad18 mutant growth inhibition, stronger effect = higher value
Summary of the method: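 Steps: expose repair-mutant yeast to compound; measure growth; express as inhibition relative to vehicle control.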

[16] = NCI Yeast Anticancer Drug Screen. Data for the rad52 strain (AID 147);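 note: 0% = growth of vehicle-treated control cultures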; conditions: S. cerevisiae rad52 mutant growth inhibition, stronger effect = higher value
Summary of the method: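 Inhibition of yeast growth, referenced to vehicle controls, was the measured output for a strain with defective DNA damage repair.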

[17] = at 5.0 µM (retest, dose inferred, filed as 0.5)
[18] = at 50.0 µM (retest, dose inferred, filed as 5.0)

Measured: growth inhibition

CCN(CCCl)c1cc(CN(C)C)cc(NC(=O)c2ccc(C(=O)Nc3cc(CN(C)C)cc(N(CC)CCCl)c3)cc2)c1
active: [3]; at 100.0 µM 89% | [4]; [18] 93% | [4]; at 50.0 µM 73.5% | [4]; at 100.0 µM 96% | [5]; [18] 95% | [5]; at 100.0 µM 90% | [6]; at 100.0 µM 96% | [7]; [18] 97% | [10]; [18] 97% | [10]; at 100.0 µM 75% | [11]; at 100.0 µM 89% | [12]; at 100.0 µM 90% | [13]; at 100.0 µM 94% | [14]; [17] 71% | [14]; [18] 98% | [14]; at 50.0 µM 91.7% | [15]; at 11.0 µM 85% | [15]; at 33.0 µM 90% | [15]; at 100.0 µM 97%
inactive: [1]; at 1.2 µM 9% | [1]; at 3.7 µM 20% | [1]; at 11.0 µM 9% | [1]; at 33.0 µM 8% | [1]; at 100.0 µM 40% | [2]; at 1.2 µM 17% | [2]; at 3.7 µM 32% | [2]; at 11.0 µM 9% | [2]; at 33.0 µM 19% | [2]; at 100.0 µM 35% | [3]; at 1.2 µM 5% | [3]; at 3.7 µM 3% | [3]; at 11.0 µM -6% | [3]; at 33.0 µM 10% | [4]; at 1.2 µM 3% | [4]; at 3.7 µM 11% | [4]; [17] 36% | [4]; at 11.0 µM 4% | [4]; at 33.0 µM 58% | [5]; at 1.2 µM -8% | [5]; at 3.7 µM 1% | [5]; [17] 26% | [5]; at 11.0 µM -9% | [5]; at 33.0 µM 8% | [5]; at 50.0 µM 37.5% | [6]; at 1.2 µM -11% | [6]; at 3.7 µM -13% | [6]; at 11.0 µM -6% | [6]; at 33.0 µM 56% | [7]; [17] 39% | [7]; at 50.0 µM 65.2% | [8]; at 1.2 µM 15% | [8]; at 3.7 µM 14% | [8]; at 11.0 µM 17% | [8]; at 33.0 µM 27% | [8]; at 100.0 µM 47% | [9]; [17] 6% | [9]; [18] 58% | [9]; at 50.0 µM 35% | [10]; at 1.2 µM -30% | [10]; at 3.7 µM -28% | [10]; [17] 32% | [10]; at 11.0 µM -14% | [10]; at 33.0 µM -22% | [10]; at 50.0 µM -8.9% | [11]; at 1.2 µM -12% | [11]; at 3.7 µM -19% | [11]; at 11.0 µM -16% | [11]; at 33.0 µM 3% | [12]; at 1.2 µM -6% | [12]; at 3.7 µM -6% | [12]; at 11.0 µM -9% | [12]; at 33.0 µM 28% | [13]; at 1.2 µM 5% | [13]; at 3.7 µM 3% | [13]; at 11.0 µM 7% | [13]; at 33.0 µM 65% | [15]; at 1.2 µM 3% | [15]; at 3.7 µM 57%

NC1=NCC(c2ccc(Cl)cc2)O1 (stereo unspecified)
active: [14]; [18] 81%
inactive: [16]; at 1.2 µM -4% | [16]; at 3.7 µM -2% | [16]; at 11.0 µM -5% | [16]; at 33.0 µM -8% | [16]; at 100.0 µM 47% | [2]; at 1.2 µM -2% | [2]; at 3.7 µM 0% | [2]; at 11.0 µM 0% | [2]; at 33.0 µM 4% | [2]; at 100.0 µM 4% | [3]; at 1.2 µM -3% | [3]; at 3.7 µM -4% | [3]; at 11.0 µM -2% | [3]; at 33.0 µM 5% | [3]; at 100.0 µM 50% | [4]; at 1.2 µM -1% | [4]; at 3.7 µM -4% | [4]; [17] -151% | [4]; at 11.0 µM 7% | [4]; at 33.0 µM 11% | [4]; [18] 17% | [4]; at 50.0 µM 57.8% | [4]; at 100.0 µM 49% | [5]; at 1.2 µM 1% | [5]; at 3.7 µM -1% | [5]; [17] -51% | [5]; at 11.0 µM 3% | [5]; at 33.0 µM 1% | [5]; [18] 10% | [5]; at 50.0 µM 13.3% | [5]; at 100.0 µM 44% | [6]; at 1.2 µM -2% | [6]; at 3.7 µM -3% | [6]; at 11.0 µM -1% | [6]; at 33.0 µM 2% | [6]; at 100.0 µM 52% | [7]; [17] -62% | [7]; [18] 17% | [7]; at 50.0 µM 50.2% | [8]; at 1.2 µM -2% | [8]; at 3.7 µM -2% | [8]; at 11.0 µM 3% | [8]; at 33.0 µM 1% | [8]; at 100.0 µM 50% | [9]; [17] -64% | [9]; [18] 7% | [9]; at 50.0 µM 31.1% | [10]; at 1.2 µM -11% | [10]; at 3.7 µM -9% | [10]; [17] -76% | [10]; at 11.0 µM -4% | [10]; at 33.0 µM -6% | [10]; [18] 27% | [10]; at 50.0 µM 39.4% | [10]; at 100.0 µM 49% | [11]; at 1.2 µM -1% | [11]; at 3.7 µM 0% | [11]; at 11.0 µM 0% | [11]; at 33.0 µM -1% | [11]; at 100.0 µM 47% | [12]; at 1.2 µM 7% | [12]; at 3.7 µM -5% | [12]; at 11.0 µM -5% | [12]; at 33.0 µM -4% | [12]; at 100.0 µM 47% | [13]; at 1.2 µM 0% | [13]; at 3.7 µM -1% | [13]; at 11.0 µM -2% | [13]; at 33.0 µM -2% | [13]; at 100.0 µM 48% | [14]; [17] -135% | [14]; at 50.0 µM 50.4% | [15]; at 1.2 µM -4% | [15]; at 3.7 µM -3% | [15]; at 11.0 µM -3% | [15]; at 33.0 µM -3% | [15]; at 100.0 µM 48%
